Our source for the AC50 values is PubChem BioAssay AID2283097 (EPA ToxCast).

By AC50 is commonly meant the midpoint of the concentration-response curve, whichever way the signal moves.

Inconclusive results are not listed. Activity calls are given as the source filed them. Rule for the calls: active = hit-call score of the fitted dose curve at least 0.9, where 1 is the maximum; inconclusive = response in the unintended direction; inactive = score below 0.9.

The assay deals with human CYP1B1, CYP1B1 (gene 1545) (UniProt Q16678). As to the kind of experiment: NVS_ADME_hCYP1B1: NovaScreen (NVS) CYP450-related Enzyme Activity (ADME) Assay for human CYP1B1. As to the method: NVS_ADME_hCYP1B1 is a biochemical, single-readout assay that uses extracted gene-proteins in a cell-free assay. Measurements were taken 1 hour after chemical dosing in a 96-well plate.NVS_ADME_hCYP1B1 is one of one assay component(s) measured or calculated from the NVS_ADME_hCYP1B1 assay. It is designed to make measurements of enzyme activity, a form of enzyme reporter, as detected with fluorescence intensity signals by Fluorescence technology.Data from the assay component NVS_ADME_hCYP1B1 was analyzed into 1 assay endpoint. This assay endpoint, NVS_ADME_hCYP1B1, was analyzed in the positive analysis fitting direction relative to Acetonitrile as the negative control and baseline of activity. Using a type of enzyme reporter, loss-of-signal activity can be used to understand changes in the enzymatic activity as they relate to the gene CYP1B1. Furthermore, this assay endpoint can be referred to as a primary readout, because this assay has produced multiple assay endpoints where this one serves a enzymatic activity function. To generalize the intended target to other relatable targets, this assay endpoint is annotated to the cyp intended target family, where the subfamily is xenobiotic metabolism. […]
Sequence of human CYP1B1, CYP1B1 (gene 1545) (Q16678 whole entry, looked up): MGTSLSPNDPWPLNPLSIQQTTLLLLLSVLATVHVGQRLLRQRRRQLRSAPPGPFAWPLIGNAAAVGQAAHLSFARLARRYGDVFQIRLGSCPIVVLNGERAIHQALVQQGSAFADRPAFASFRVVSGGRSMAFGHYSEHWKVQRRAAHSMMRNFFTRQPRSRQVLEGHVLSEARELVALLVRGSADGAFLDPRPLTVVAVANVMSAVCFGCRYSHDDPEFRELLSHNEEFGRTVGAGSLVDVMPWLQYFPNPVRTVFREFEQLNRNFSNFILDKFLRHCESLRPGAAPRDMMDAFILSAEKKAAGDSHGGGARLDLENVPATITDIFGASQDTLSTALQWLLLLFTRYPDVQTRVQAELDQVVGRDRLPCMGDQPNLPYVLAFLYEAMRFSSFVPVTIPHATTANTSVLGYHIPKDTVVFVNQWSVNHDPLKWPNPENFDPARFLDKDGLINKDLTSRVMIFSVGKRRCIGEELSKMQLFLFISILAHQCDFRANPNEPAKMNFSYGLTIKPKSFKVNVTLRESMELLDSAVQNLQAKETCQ

Regarding `C#CCOC(=O)[C@@H](C)Oc1ccc(Oc2ncc(Cl)cc2F)cc1`, the AC50 is 2.14 µM (active). With `c1ccc2[nH]c(-c3cscn3)nc2c1`, the AC50 is 6.26 µM (active).
